Measurements as given in PubChem BioAssay (NCATS).
Some of the results follow. Where a call stands in place of a potency, no number is given. Results filed as inconclusive are left out. Calls of active or inactive are those of the source. Calls come from the whole dose curve; as a rule, active = well fitted inhibition curve with a large enough effect; inconclusive = small, poorly fitted or top-dose-only effect; inactive = flat fitted curve, though single readings scatter.

Tested on: NanoLuc luciferase (engineered Oplophorus gracilirostris luciferase)
Assay: Biochemical coelenterazine-based NLuc counterscreen for small molecule modulators of PMP22 gene expression - Km assay (AID 1508639)
Conditions: secreted NLuc enzyme, coelenterazine luminescence, Km conditions; series mostly up to 57.5 µM
From the text: Assay Provider: Jim Inglese Ph.D. National Center for Advancing Translational Science, National Institutes of Health, Rockville, MD CMT is a heterogeneous group of neurological disorders that affect approximately 1 in 2,500 people. In particular, the most common form of CMT, CMT1A is genetically linked to the duplication of the PMP22 gene which leads to Schwann cell overexpression, thus manifesting itself as a typical case of dose-sensitive diseases. To identify small molecule compounds that can mediate the expression of PMP22 we developed a phenotypic assay screening strategy by utilizing genome editing techniques to construct Schwann cell lines containing novel reporter technology to monitor the transcriptional or translational regulation of PMP22. For high sensitivity we use a bioluminescent reporter system embedded in the 3' UTR of the PMP22 gene (S16(c9) Pmp22-F2sN) to identify compounds that inhibit gene expression. […] We can further discriminate the effect of all transcriptionally active molecules on PMP22 translation or stability with an assay that incorporates a short NLuc peptide (HiBiT) at the C-terminus of expressed PMP22 (S16(f8) PMP22-HiBiT) allowing alpha complementation and luminescence detection of membrane-associated PMP22 protein. These assays were screened against the NCATS Sytravon Library Collection. Miniaturization of these assays to 1536-well plate format for quantitative high throughput screening (qHTS) yielded rich data sets immediately from the qHTS assay (S16(c9) Pmp22-F2sN), when compared with data from a cell viability assay (Cell TiterGlo) to identify compounds that decreased the output signals through cellular toxicity to streamline the selection process of actives for subsequent characterization using the HiBiT assay (S16(f8) PMP22-HiBiT).
Biochemical Coelenterazine-based solution NLuc assay (Km assay) PROTOCOL TABLE (format as described by Inglese J, Shamu CE and Guy RK. 2007) SEQUENCE No. (e.g., 1, 2, 3, etc.); PARAMETER (e.g., Cells, Incubation, Reagent, etc.); VALUE and DESCRIPTION. 1. Reagent. Add 2 uL substrate per well into Greiner 1536-well white/solid bottom high base, medium binding plates. 2. Compounds. Library compounds and controls added at 23nL per well, transferred by Pin Tool. 3. Incubation. Incubate plates 5 min at ambient temperature. 4. Reagent. Add 2uL NLuc enzyme solution per well of Greiner 1536-well plates. 5. Incubation. Incubate plates at room temperature for 10 min., protect from light. 6. Detector. FLuc luminescence measured using CCD-based camera (Viewlux). NOTES (numbers refer to Sequence numbers above; values are from representative experiments) 1. Freshly prepared 15 uM Coelenterazine, 0.3M Sodium Ascorbate, 0.005M NaCl and 0.1% TritonX in PBS pH7.4, filtered through […]. 4. Enzyme was obtained by filtering media of S16 cells expressing secreted NLuc (Inglese et al. 2014) grown to 80-90% confluency in DMEM High Glucose, No Phenol Red media + 10% heat inactivated FBS + 1% Pen/Strep supplemented media6. Luminescence Read (Fluc): Clear filter; Exposure = 10 sec, Gain = High, Speed = Slow, Binning = 2X 6. Luminescence Read (Nluc): Clear filter; Exposure = 1 sec, Gain = High, Speed = Slow, Binning = 2X REFERENCES: 1. Inglese J, Shamu CE and Guy RK, Reporting data from high throughput screening of small molecule libraries, Nature Chemical Biology, 2007, 3(8): 438-441. doi.org/10.1038/nchembio0807-438 2. Yasgar A, Shinn P, Jadhav A, Auld DS, Michael S, Zheng W, Austin CP, Inglese J and Simeonov A, Compound Management for Quantitative High-Throughput Screening. J. Assoc. Lab. Auto., 2008, 13: 79-89. doi: 10.1016/j.jala.2007.12.004 3. Inglese, J., Dranchak, P., Moran, J. J., Jang, S. W., Srinivasan, R., Santiago, Y., Zhang, L., Guha, R., Martinez, N., MacArthur, R., Cost, G. J., and Svaren, J. (2014) Genome editing-enabled HTS assays expand drug target pathways for Charcot-Marie-tooth disease, ACS Chem Biol 9, 2594-2602.
Potency is the fitted concentration of half-maximal effect.

Which Potency does the source give for Cc1cc(F)ccc1NS(=O)(=O)c1ccc(-n2cccn2)cc1 here?
The Potency was 13.7 µM (active).

Which Potency does the source give for CCOc1ccc(NC(=O)c2c(NC(=O)Cc3ccccc3)sc3c2CCC(C)C3)cc1 (stereo unspecified) here?
Its Potency is 17.2 µM (active).

Which Potency does the source give for Cc1ccc(OCCSc2nc3ccc(NC(=O)COc4ccc(C)cc4)cc3s2)cc1 here?
Its Potency is “inactive”.

For COc1ccccc1Nc1c2c(nc3ccc(NC(=O)/C=C/c4cc(OC)c(OC)c(OC)c4)cc13)CCCC2, which Potency is on record?
Its Potency is 1.93 µM (active).

Which Potency does the source give for CC(=O)N1CCCc2cc(S(=O)(=O)N3CCCC(C(=O)N4CCN(c5cccc(Cl)c5)CC4)C3)ccc21 (stereo unspecified) here?
Its Potency is “inactive”.

For CCOC(=O)c1ccc(N2C(=O)c3n[nH]c(C)c3C2c2ccc(O)c(OC)c2)cc1 (stereo unspecified), which Potency is on record?
Its Potency is 19.3 µM (active).

O=C(c1ccc(C(F)(F)F)cc1)N1CCC(c2nc(-c3ccc(S(=O)(=O)N4CCCC4)cc3)no2)CC1 was tested. Which Potency did it give?
The Potency was “inactive”.

How did the Potency turn out when Cc1ccccc1CNC(=O)CSc1nnc(C)c2c(C)n(-c3ccccc3)nc12 was run?
Its Potency is “inactive”.

With CCOC(=O)c1c(C)[nH]c(CCC(=O)NCCCN2CCN(c3cc(C)ccc3C)CC2)c1C as the molecule, how does the Potency read?
Its Potency is “inactive”.

With Cc1nnc(SCC(=O)NCc2ccccc2Cl)c2nn(-c3ccccc3)c(C)c12 as the molecule, how does the Potency read?
The Potency was “inactive”.

With CCCn1c(=N)c(C(=O)NCc2ccccc2)cc2c(=O)n3cccc(C)c3nc21 as the molecule, how does the Potency read?
The Potency was “inactive”.

CC(C)(C)c1ccc(C(=O)NCC(c2ccco2)S(=O)(=O)c2ccc(F)cc2)cc1 (stereo unspecified) was tested. Which Potency did it give?
The Potency was “inactive”.

For Cc1cc(OCC(=O)NCC2(N(C)C)CCCCC2)cc(C)c1Cl, which Potency is on record?
Its Potency is “inactive”.

For Cc1cccc(Nc2cc(C)nc(-n3nc(C)cc3C)n2)c1, which Potency is on record?
Its Potency is 9.68 µM (active).

How did the Potency turn out when O=C(NCCCN1CCN(c2cccc(Cl)c2)CC1)c1nnc(Cc2ccc(F)cc2Cl)o1 was run?
The Potency was “inactive”.

With COc1ccc(CCNC(=O)c2cc(=O)c3c(C)cc(C)cc3o2)cc1OC as the molecule, how does the Potency read?
The Potency was 0.273 µM (active).

Cc1ccc(C)n1-c1nnc(N2CCC(C(=O)NCc3ccccc3Cl)CC2)s1 was tested. Which Potency did it give?
The Potency was “inactive”.

COc1cccc(NC(=O)CSC2=Nc3ccccc3C3=NC(CC(=O)NC4CCCCC4)C(=O)N23)c1 (stereo unspecified) was tested. Which Potency did it give?
The Potency was “inactive”.

With Cc1ccc(CCNC(=O)C2CCN(c3nnc(-n4cccc4CNc4ccc(C)cc4)s3)CC2)cc1 as the molecule, how does the Potency read?
Its Potency is “inactive”.

With CCOC(=O)c1c(C)[nH]c(CCC(=O)NCCCN2CCN(c3cccc(Cl)c3)CC2)c1C as the molecule, how does the Potency read?
Its Potency is “inactive”.

CCc1ccc(C2CC(=O)c3c([nH]c(C(=O)OCc4ccc(C)cc4)c3C)C2)cc1 (stereo unspecified) was tested. Which Potency did it give?
Its Potency is “inactive”.

CCCS(=O)(=O)c1ncc(Cl)c(C(=O)Nc2scc(-c3ccccc3)c2C(=O)OCC)n1 was tested. Which Potency did it give?
Its Potency is “inactive”.

For CCCCOc1ccc(CN2C(=O)C(=O)c3cc(Br)cc(C)c32)cc1OC, which Potency is on record?
The Potency was “inactive”.

Which Potency does the source give for CCOCCCNC(=O)c1c(NC(=O)c2nc(SC)ncc2Cl)sc2c1CCCC2 here?
Its Potency is “inactive”.

How did the Potency turn out when CCC1=Nc2cc(C(=O)NCCCOC(C)C)ccc2Sc2ccc(C)cc21 was run?
Its Potency is “inactive”.

Which Potency does the source give for CCOC(=O)C1CCN(C(=O)CSc2c3c(nc4ccc(Cl)cc24)CCCC3)CC1 here?
Its Potency is “inactive”.

COc1ccc(-c2onc(C)c2C)cc1S(=O)(=O)NCC1CCN(Cc2cccc(F)c2)CC1 was tested. Which Potency did it give?
Its Potency is “inactive”.

Which Potency does the source give for CCCn1c2ccccc2c2cnn(CC(=O)NCC3CCN(Cc4ccc(C)cc4)CC3)c(=O)c21 here?
Its Potency is “inactive”.

With CCOC(=O)c1ccc(NC(=O)CSc2nc3c([nH]c4ccccc43)c(=O)n2C)cc1 as the molecule, how does the Potency read?
Its Potency is “inactive”.

With O=C(c1ccc2c(c1)N(Cc1ccc(F)cc1)C(=O)c1ccccc1S2(=O)=O)N1CCN(c2ccccn2)CC1 as the molecule, how does the Potency read?
Its Potency is 1.93 µM (active).

How did the Potency turn out when CCC1CCCCN1CCCNC(=O)c1cc2c(Cl)nc3ccccc3c2s1 (stereo unspecified) was run?
The Potency was “inactive”.
